ELG1 DNA repair = qHTS screen for small molecules that inhibit ELG1-dependent DNA repair in human embryonic kidney (HEK293T) cells expressing luciferase-tagged ELG1 | Potency, µM (top dose mostly 46.1 µM), for the others: at the top dose activity change, negative = inhibition, most hits filed as inhibitors | AID 504467, 2011 | HEK293T ELG1-luciferase reporter, luminescence, 16 h; DNA damage induced by 5-fluorouridine | hit rate 2.3% among 330,000; further: potency means the concentration at half of the fitted maximal effect; nearly all actives have a fitted effect of over 55% in size
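Cells (2,000 per well) received 5-fluorouridine plus test compound or DMSO and were incubated 16 hr at 37 °C, 5% CO2. Luciferase activity was read by luminescence 30 min after ONE-Glo addition; signal suppression marked inhibition of damage-induced ELG1 function.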
IL-1B inflam inh = qHTS for Inhibitors of Inflammasome Signaling: IL-1-beta AlphaLISA Primary Screen | THP-1 LPS/ATP IL-1B secretion, AlphaLISA, 16 h; active compounds read low | activity change, % at 57.5 µM | hit rate 4.7% among 360,000; in the data active means activity change below about -50%; inconclusive means mostly about -30% to -49%
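Secreted IL-1B measured by AlphaLISA bead assay after 16 h compound exposure of THP-1 cells; compounds (final up to 57.5 uM) added 1 h before LPS (250 ng/mL) and ATP (1.25 mM) stimulation; lower signal means less secretion.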
TDP1 cell noCPT = qHTS for Inhibitors of human tyrosyl-DNA phosphodiesterase 1 (TDP1): qHTS in cells in absence of CPT | DT40 Tdp1-/- hTDP1 cells, no CPT, ATP luminescence, 48 h | hit rate 15% among 420,000 | Potency, µM (doses to about 46.2 µM), for the others: at the top dose activity change, negative = growth inhibition, usual class: inhibitors; further: potency means the concentration at half of the fitted maximal effect; nearly all actives have a fitted effect of over 55% in size
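No-CPT arm: Tdp1-/-;hTDP1 DT40 cells (400/well) plus compounds, incubated ≥48 hr at 37 °C. Readout CellTiter-Glo luminescence.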
HT1080NT lethal = qHTS for induction of synthetic lethality in tumor cells producing 2HG: qHTS for the HT-1080-NT fibrosarcoma cell line | hit rate 1.6% among 360,000 | AID 686970, 2013 | Potency, µM (series often up to 46.1 µM), for inactives: at the top dose activity, negative = less viability, usual class: cytotoxic | HT-1080-NT fibrosarcoma viability, CellTiter-Glo ATP luminescence, 48 h;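 further: NT is the 2HG producing partner of a matched IDH1 knockdown line; potency means the concentration at half of the fitted maximal effect; 0% = DMSO-treated cells and -100% = media-only wells without cells; nearly all actives have a fitted effect of over 55% in size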
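Toxicity toward the 2HG-producing NT line was scored as %Activity, normalised to DMSO and no-cell wells, from CellTiter-Glo luminescence after 48 hours' treatment.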
HT1080 IDH1KD tx = qHTS for induction of synthetic lethality in tumor cells producing 2HG: qHTS for the HT-1080-IDH1KD cell line; Potency, µM (highest dose often 46.1 µM), for the others: at the highest dose activity, negative = toxicity, actives largely listed as cytotoxic; hit rate 2% among 360,000; HT-1080 IDH1 knockdown viability, ATP luminescence, 48 h; AID 686971, 2013;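 further: potency means the concentration at half of the fitted maximal effect; 0% = DMSO wells and -100% = cell-free medium wells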
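Knockdown cells (IDH1KD HT-1080) received compounds 2 h after plating at 750 cells/well and were kept 48 h at 37 °C in 5% FBS RPMI. A CellTiter-Glo luminescence read gave % activity for curve fitting.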
TDP1 cell CPT = qHTS for Inhibitors of human tyrosyl-DNA phosphodiesterase 1 (TDP1): qHTS in cells in presence of CPT; chicken DT40 Tdp1-/-;hTDP1 cells + 20 nM CPT, ATP luminescence, 48 h; Potency, µM (top dose mostly 46.2 µM), for the others: top-dose activity change, negative = growth inhibition, usual class: inhibitors; hit rate 12% among 420,000; AID 686979, 2013; further: potency means the concentration at half of the fitted maximal effect; nearly all actives have a fitted effect of over 55% in size
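Chicken DT40 Tdp1-/- cells stably complemented with human TDP1 were seeded at 400 cells/well in medium containing 20 nM camptothecin, exposed to pin-transferred compounds, and grown at 37 °C for at least 48 hr. Viability was read as ATP luminescence.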
An asterisk follows results filed as active; i = inactive; ? = inconclusive; · = no result shown; [ ] = dose if it differs, or a comment. Compounds with a hit are over-represented: about 19% of the library has one in this group of screens. Unless noted, the call rests on the fitted dose curve; in most records, active means well fitted curve in the direction sought with a large enough effect; inconclusive means small, poorly fitted or top-dose-only effect, or another doubt; inactive means no such curve, though single readings can be large; an effect the other way counts as inactive or inconclusive. Unless noted, on the % scale 0 is the no-effect control and ±100 the full control effect.

SMILES | ELG1 DNA repair | IL-1B inflam inh | TDP1 cell noCPT | HT1080NT lethal | HT1080 IDH1KD tx | TDP1 cell CPT
Nc1ccn([C@@H]2O[C@H](COS(=O)(=O)O)[C@@H](O)[C@H]2O)c(=O)n1 | ? | 20 | 1.8µM* | 1% | -16% | 9.2µM*
CCc1nc(N2CCN(C(=O)CCCl)CC2)c2c3c(sc2n1)CCCC3 | · | -21 | ? | -2% | -12% | ?
CCN(CC)CCN(C(=O)c1ccc2c(c1)CCCC2)c1nc2ccc(OC)cc2s1 | 4% | 4 | ? | -28% | ? | 18µM*
CN1CCN(CCNC(=O)c2ccc(CS(=O)c3ccc(Br)cc3)o2)CC1 (stereo unspecified) | · | 17 | 3% | 7% | -4% | -1%
COc1ccc(CNC(=O)CN(C(=O)c2csnn2)c2ccccc2F)cc1 | 10% | -1 | -9% | 10% | 12% | -4%
COc1ccc(C(=O)Nc2nc3n(n2)C(c2ccccc2)C=C(c2ccccc2)N3)cc1 (stereo unspecified) | · | · | ? | · | · | 18µM*
CCOC(=O)c1c(C)[nH]c(C)c1S(=O)(=O)N1CCCC(C(=O)NCc2cccc(C)c2)C1 (stereo unspecified) | · | · | -3% | · | · | -23%
COc1ccccc1C(=O)COC(=O)C1(C)CC1(Cl)Cl (stereo unspecified) | ? | -12 | -6% | 1% | 7% | 7%
CC(=O)c1ccc(Oc2cc(C)nc(NCc3ccccc3)n2)cc1 | ? | 21 | 21µM* | -2% | 5% | 21µM*
C[C@@H](c1ccccc1)N1C[C@@H](COCc2ccccc2)Oc2cc(N3CC[C@@H](O)C3)ccc2S1(=O)=O | · | -17 | ? | ? | ? | ?
COc1ccc(OC)c2c1C(=O)C(Cl)=C(Cl)C2=O | 21µM* | -117* | 0.41µM* | ? | 3.3µM* | 0.23µM*
CCOC(=O)c1c(-c2ccc(C)cc2)csc1NC(=O)c1cc(=O)c2cc(C)c(C)cc2o1 | · | · | -13% | · | · | -2%
CC(=O)Nc1ccc(SCCCC(=O)c2ccccc2)cc1 | ? | -12 | -27% | -7% | -7% | ?
CC(C)NC(=O)N(O)C1N(Cc2ccc3c(c2)OCO3)C(=S)SC1(C)C (stereo unspecified) | 1% | 4 | 15µM* | -4% | -4% | ?
Cc1cccc(N2CCN(c3nc(C)cc(C)c3C#N)CC2C)c1 (stereo unspecified) | ? | -22 | ? | 1% | 3% | 6%
CC(C)CSCC1OC(n2cnc3c(N)nccc32)C(O)C1O (stereo unspecified) | · | 33 | 21µM* | -3% | -11% | ?
CC(C)(C)c1ccccc1OCCOCCN1CCCCCC1 | -16% | -62* | 15µM* | -14% | ? | ?
O=C(c1cccs1)N1CCCC(c2ccccc2)C1 (stereo unspecified) | 29% | -15 | 18µM* | 0% | -7% | 0%
COc1ccc(-c2nnc(Nc3ccc(OCC(N)=O)cc3)c3ccccc23)cc1 | · | · | ? | · | · | -26%
Cc1cc(C)c(OCCCn2ccnc2)c(C)c1 | 3% | 0 | 1% | 7% | 2% | -17%
O=C(CSc1nnc(NC(=O)C2CC(=O)N(c3ccc(F)cc3)C2)s1)NC1CCCC1 (stereo unspecified) | 0% | i | 4% | 9% | 24% | 9%
CCCCNC(=O)CSc1nc2cc3c(cc2c(=O)n1CCCC(=O)NCCc1ccc(OC)c(OC)c1)OCO3 | 1% | -16 | -3% | 0% | 18% | 0%
O=C(NN=Cc1cc(Cl)ccc1[N+](=O)[O-])c1ccco1 | · | 25 | -4% | 1% | 15% | 3%
O=C(c1cc2c(s1)-c1ccccc1S(=O)(=O)C2)N1CCN(Cc2ccccc2)CC1 | 13µM* | -9 | 16µM* | -16% | ? | 18µM*
CC1CCCCN1S(=O)(=O)c1cc2c3c(c1)CC(=O)N3CCC2 (stereo unspecified) | · | · | ? | · | · | -18%
SMILES | ELG1 DNA repair | IL-1B inflam inh | TDP1 cell noCPT | HT1080NT lethal | HT1080 IDH1KD tx | TDP1 cell CPT
COc1ccccc1N1CCN(C(=O)Cn2c(=O)nc(-c3ccccc3)c3ccccc32)CC1 | · | · | 15µM* | · | · | ?
Cc1ccc(S(=O)(=O)CCc2nnc(N)s2)cc1C | 9% | 21 | -4% | -5% | 5% | -3%
Cc1ccc(CN2CCSc3ccc(C(=O)N4CCN(c5cccc(C)c5C)CC4)cc32)cc1 | · | · | 5.2µM* | · | · | 8.2µM*
CCCc1nc2ccc(C(=O)OC)cn2c1Cc1ccccc1 | · | 24 | 29µM* | -14% | -23% | ?
C[C@H](CO)N1C[C@H](C)[C@@H](CN(C)S(=O)(=O)c2ccccc2)Oc2ccc(NS(=O)(=O)c3ccc(F)cc3)cc2C1=O | ? | -9 | -19% | 1% | 9% | -29%
CC1=C(/C=N/Nc2ccc([N+](=O)[O-])cc2[N+](=O)[O-])C(C)(C)CCC1 | 1% | 11 | 18µM* | 0% | -9% | ?
CCc1ccc(Nc2n[n+](-c3ccccc3)c(-c3ccc(OCc4ccccc4)cc3)s2)cc1 | 13µM* | 3 | 5.2µM* | -9% | ? | 4.6µM*
COC(=O)c1c(NC(=O)COc2ccc(C)cc2Br)sc2c1CCCC2 | · | · | ? | · | · | -17%
CC(C)C[C@@H](CNC(=O)OC(C)(C)C)NC(=O)c1nc[nH]c1C(=O)N[C@@H](CC(C)C)C(=O)CNC[C@H](CC(C)C)NC(=O)c1nc[nH]c1C(=O)N[C@@H](Cc1c[nH]c2ccccc12)C(=O)OC(C)(C)C | 20% | -3 | 18µM* | ? | -6% | ?
CCc1ccc(Nc2ccc(C(N)=O)cc2[N+](=O)[O-])cc1 | -14% | -12 | 23µM* | -5% | 2% | ?
CCOC(=O)C1(C)CCCCN1C(=O)c1ccc(F)c(C)c1 (stereo unspecified) | · | 1 | ? | 7% | 10% | -66%
Nc1ncnc2c1C1(CCCCC1)Cc1ccccc1-2 | 10µM* | 0 | ? | 3% | -7% | ?
COc1cc2c(cc1NC(=O)C(F)(F)F)-c1ccc(NC(=O)C(F)(F)F)cc1C2 | · | 2 | -16% | 1% | 20% | -18%
O=C(Nc1ccc2c(c1)Cc1cc([N+](=O)[O-])ccc1-2)C(F)(F)F | · | -8 | 6.5µM* | -1% | -7% | ?
COc1ccc(-c2noc(CCC(=O)N3CCN(c4ccccc4)CC3)n2)cc1 | 3% | -14 | -22% | 6% | 8% | -1%
NC(=O)c1ccc(NC(=O)COC(=O)c2cc3ccccc3cc2O)cc1 | 26% | 52 | 1% | ? | -15% | 1%
